{"source": "PubChem BioAssay (EPA / NIEHS)", "key": {"[1]": {"biological_target": "guinea pig Sigma Receptor, Non-selective Binding, SIGMAR1 (gene 100135589) (UniProt Q60492)", "sequence (Q60492 whole entry, looked up)": "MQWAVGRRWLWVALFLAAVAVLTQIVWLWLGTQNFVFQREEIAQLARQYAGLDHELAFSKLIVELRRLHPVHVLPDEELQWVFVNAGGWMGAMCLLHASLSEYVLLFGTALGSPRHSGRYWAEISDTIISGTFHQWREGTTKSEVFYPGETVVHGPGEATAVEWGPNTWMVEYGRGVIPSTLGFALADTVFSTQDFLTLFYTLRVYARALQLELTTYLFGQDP", "experiment": "NVS_OR_gSIGMA_NonSelective: NovaScreen (NVS) Nuclear Receptor Binding Assay for guinea pig Sigma Receptor, Non-selective Binding (AID 2283367)", "summary_of_the_method": "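Radioligand displacement on guinea pig brain membranes, read by filter-based scintillation counting 1 h after dosing. Loss of signal versus DMSO; initial duplicate single-point screen at 25 uM, actives followed in concentration series.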"}, "[2]": {"biological_target": "Estrogen receptor beta (Homo sapiens) (UniProt Q92731)", "sequence (Q92731 whole entry, looked up, the tested form may be a part)": "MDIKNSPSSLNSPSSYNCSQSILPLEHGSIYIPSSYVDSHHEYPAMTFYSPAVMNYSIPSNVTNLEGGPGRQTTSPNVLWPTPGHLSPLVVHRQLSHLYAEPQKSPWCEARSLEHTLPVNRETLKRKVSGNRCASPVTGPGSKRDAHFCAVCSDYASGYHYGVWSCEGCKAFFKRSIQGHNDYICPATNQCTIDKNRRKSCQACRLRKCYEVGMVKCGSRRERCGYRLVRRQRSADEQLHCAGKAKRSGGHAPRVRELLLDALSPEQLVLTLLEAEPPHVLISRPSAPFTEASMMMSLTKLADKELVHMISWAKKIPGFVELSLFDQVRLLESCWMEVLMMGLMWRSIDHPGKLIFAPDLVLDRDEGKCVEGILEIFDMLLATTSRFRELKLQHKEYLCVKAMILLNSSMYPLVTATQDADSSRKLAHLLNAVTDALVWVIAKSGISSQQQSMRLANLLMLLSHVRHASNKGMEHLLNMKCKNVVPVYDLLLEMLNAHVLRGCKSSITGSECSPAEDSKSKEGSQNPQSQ", "experiment": "OT_ER_ERbERb_0480: Odyssey Thera (OT) 8-hour HEK293T Protein-Complementation Assay for Estrogen Receptor-beta/-beta Homodimer (AID 2283357)", "summary_of_the_method": "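Fluorescence intensity, nuclear for agonists and nuclear plus cytoplasmic for antagonists, was quantified by laser scanning cytometry versus vehicle after 8 h treatment. The cells were HEK293T stably carrying ER beta LBD fragment-complementation partners.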"}, "[3]": {"biological_target": "human Peroxisome Proliferator-activated Receptor alpha (PPARa), PPARA (gene 5465) (UniProt Q07869)", "sequence (Q07869 whole entry, looked up)": "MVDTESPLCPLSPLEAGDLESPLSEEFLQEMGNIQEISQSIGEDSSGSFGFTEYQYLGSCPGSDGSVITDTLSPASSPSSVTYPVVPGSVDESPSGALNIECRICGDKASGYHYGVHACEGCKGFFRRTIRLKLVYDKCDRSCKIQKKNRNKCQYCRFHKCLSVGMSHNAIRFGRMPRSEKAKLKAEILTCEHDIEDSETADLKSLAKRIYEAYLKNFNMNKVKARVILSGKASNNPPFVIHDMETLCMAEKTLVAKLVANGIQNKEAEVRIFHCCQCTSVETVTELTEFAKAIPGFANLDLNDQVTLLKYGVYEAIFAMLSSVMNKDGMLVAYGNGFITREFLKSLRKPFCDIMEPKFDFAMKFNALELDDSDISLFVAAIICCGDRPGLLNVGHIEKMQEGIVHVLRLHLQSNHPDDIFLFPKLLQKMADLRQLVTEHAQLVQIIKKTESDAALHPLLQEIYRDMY", "experiment": "NVS_NR_hPPARa: NovaScreen (NVS) Nuclear Receptor Binding Assay for human Peroxisome Proliferator-activated Receptor alpha (PPARa) (AID 2283359)", "summary_of_the_method": "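Cell-free TR-FRET binding assay with extracted PPARα protein, read 1 h after dosing. Primary screen in duplicate at 25 uM, with actives retested in concentration series. Loss of signal versus DMSO.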"}, "[4]": {"biological_target": "Nuclear receptor subfamily 1 group I member 2 (Homo sapiens) (UniProt O75469)", "sequence (O75469 whole entry, looked up)": "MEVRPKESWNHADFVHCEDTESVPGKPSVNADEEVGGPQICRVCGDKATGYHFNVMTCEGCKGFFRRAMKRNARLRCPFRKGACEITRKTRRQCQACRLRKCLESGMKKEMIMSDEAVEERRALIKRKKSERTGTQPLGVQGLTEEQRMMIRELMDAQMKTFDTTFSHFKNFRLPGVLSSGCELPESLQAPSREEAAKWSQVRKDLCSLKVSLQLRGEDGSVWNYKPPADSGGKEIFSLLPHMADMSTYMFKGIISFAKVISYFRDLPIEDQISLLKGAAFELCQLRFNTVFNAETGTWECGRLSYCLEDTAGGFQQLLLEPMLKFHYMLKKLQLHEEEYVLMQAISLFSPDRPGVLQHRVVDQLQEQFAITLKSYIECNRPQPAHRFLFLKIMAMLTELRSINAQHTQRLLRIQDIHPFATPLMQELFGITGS", "experiment": "NVS_NR_hPXR: NovaScreen (NVS) Nuclear Receptor Binding Assay for human Pregnane X Receptor (PXR) (AID 2283365);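 further: a drop in FRET signal versus DMSO baseline means the compound binds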", "summary_of_the_method": "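Human PXR binding measured by TR-FRET in a cell-free format, 2 h exposure. Single-concentration duplicates at 25 uM preceded concentration-response retests of actives; endpoint fitted positively relative to DMSO, loss of signal indicating binding.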"}, "PGR (gene 5241)": {"biological_target": "PGR (gene 5241) (UniProt P06401)", "sequence (P06401 whole entry, looked up)": "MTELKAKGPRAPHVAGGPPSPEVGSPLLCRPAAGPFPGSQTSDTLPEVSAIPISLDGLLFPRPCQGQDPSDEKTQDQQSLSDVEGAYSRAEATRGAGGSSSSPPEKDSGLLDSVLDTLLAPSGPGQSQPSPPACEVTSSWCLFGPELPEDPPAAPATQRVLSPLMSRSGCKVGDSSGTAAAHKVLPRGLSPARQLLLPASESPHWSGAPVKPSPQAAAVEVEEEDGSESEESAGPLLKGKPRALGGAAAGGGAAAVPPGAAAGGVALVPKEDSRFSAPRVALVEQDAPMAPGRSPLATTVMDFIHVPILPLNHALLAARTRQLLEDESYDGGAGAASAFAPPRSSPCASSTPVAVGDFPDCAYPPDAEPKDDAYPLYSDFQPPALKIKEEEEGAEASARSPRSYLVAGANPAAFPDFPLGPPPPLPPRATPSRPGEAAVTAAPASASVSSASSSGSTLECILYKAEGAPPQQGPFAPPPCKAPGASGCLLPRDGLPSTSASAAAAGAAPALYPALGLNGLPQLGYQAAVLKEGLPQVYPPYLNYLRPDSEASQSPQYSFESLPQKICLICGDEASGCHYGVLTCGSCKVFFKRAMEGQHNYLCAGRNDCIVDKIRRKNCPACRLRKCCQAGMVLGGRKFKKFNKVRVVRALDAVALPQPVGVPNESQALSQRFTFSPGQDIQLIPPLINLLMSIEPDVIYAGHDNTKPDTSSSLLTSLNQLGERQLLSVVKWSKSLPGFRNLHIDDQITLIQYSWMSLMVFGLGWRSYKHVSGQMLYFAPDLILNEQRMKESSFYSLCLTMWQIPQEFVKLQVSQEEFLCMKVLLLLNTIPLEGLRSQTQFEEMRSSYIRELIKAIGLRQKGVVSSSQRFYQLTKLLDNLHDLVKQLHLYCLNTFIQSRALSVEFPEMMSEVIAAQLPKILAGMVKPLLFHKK", "experiment": "NVS_NR_hPR: NovaScreen (NVS) Nuclear Receptor Binding Assay for human Progestron Receptor (PR) (AID 2283360)", "summary_of_the_method": "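Competitive displacement of a labelled radioligand from T47D-derived receptor protein is measured in a cell-free format. Initial testing uses 25 uM in duplicate, with positive and negative controls on every plate.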"}, "[5]": {"biological_target": "Retinoic acid receptor alpha (Homo sapiens) (UniProt P10276)", "sequence (P10276 whole entry, looked up)": "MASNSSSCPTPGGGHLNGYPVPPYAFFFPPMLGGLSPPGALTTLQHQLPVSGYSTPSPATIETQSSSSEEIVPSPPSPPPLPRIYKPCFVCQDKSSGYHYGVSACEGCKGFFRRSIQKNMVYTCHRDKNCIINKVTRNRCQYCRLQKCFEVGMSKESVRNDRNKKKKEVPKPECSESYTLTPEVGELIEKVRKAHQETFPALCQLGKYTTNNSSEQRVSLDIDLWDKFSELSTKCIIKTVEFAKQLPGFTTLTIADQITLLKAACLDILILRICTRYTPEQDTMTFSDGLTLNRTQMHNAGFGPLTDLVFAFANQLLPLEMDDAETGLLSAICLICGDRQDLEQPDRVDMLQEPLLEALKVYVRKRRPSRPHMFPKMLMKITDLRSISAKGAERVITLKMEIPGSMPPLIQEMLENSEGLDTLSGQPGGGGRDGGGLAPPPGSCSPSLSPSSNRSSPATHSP", "experiment": "NVS_NR_hRAR_Antagonist: NovaScreen (NVS) Nuclear Receptor Binding Assay for human Retinoic Acid Alpha Receptor Antagonism (RAR) (AID 2283358)", "summary_of_the_method": "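Cell-free TR-FRET binding assay with extracted human RARalpha in antagonist mode, read 2 h after dosing. Loss of signal was fitted relative to DMSO; the primary screen used 25 uM in duplicate, with concentration series on follow-up.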"}, "[6]": {"biological_target": "Glucocorticoid receptor (Homo sapiens) (UniProt P04150)", "sequence (P04150 whole entry, looked up)": "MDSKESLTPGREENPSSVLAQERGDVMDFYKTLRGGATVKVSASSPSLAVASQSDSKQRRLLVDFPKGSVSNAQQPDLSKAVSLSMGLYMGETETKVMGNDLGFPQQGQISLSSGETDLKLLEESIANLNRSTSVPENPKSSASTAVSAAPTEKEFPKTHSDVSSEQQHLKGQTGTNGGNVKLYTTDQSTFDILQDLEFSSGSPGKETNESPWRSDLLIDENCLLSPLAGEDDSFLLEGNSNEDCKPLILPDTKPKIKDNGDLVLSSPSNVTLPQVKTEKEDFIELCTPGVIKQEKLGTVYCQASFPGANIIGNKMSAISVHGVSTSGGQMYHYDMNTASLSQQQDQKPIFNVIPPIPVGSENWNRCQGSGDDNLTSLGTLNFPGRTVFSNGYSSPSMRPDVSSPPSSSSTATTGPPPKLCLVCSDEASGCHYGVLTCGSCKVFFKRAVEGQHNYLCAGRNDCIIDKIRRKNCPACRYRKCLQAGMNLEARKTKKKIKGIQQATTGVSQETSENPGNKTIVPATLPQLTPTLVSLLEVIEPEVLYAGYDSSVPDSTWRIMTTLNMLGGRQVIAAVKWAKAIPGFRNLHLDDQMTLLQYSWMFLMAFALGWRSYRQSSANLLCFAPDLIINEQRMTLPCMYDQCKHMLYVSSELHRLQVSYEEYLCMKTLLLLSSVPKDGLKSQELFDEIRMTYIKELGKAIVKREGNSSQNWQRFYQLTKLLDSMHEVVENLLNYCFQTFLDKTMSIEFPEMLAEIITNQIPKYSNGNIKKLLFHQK", "experiment": "NVS_NR_hGR: NovaScreen (NVS) Nuclear Receptor Binding Assay for human Glucocorticoid Receptor (GR) (AID 2283363)", "protocol": "NVS_NR_hGR is a biochemical, single-readout assay that uses extracted gene-proteins in a cell-free assay. Measurements were taken 16 hours after chemical dosing in a 96-well plate.NVS_NR_hGR is one of one assay component(s) measured or calculated from the NVS_NR_hGR assay. It is designed to make measurements of radioligand binding, a form of binding reporter, as detected with scintillation counting signals by Filter-based radiodetection technology.Data from the assay component NVS_NR_hGR was analyzed into 1 assay endpoint. This assay endpoint, NVS_NR_hGR, was analyzed in the positive analysis fitting direction relative to DMSO as the negative control and baseline of activity. Using a type of binding reporter, loss-of-signal activity can be used to understand changes in the binding as they relate to the gene NR3C1. Furthermore, this assay endpoint can be referred to as a primary readout, because the performed assay has only produced 1 assay endpoint. To generalize the intended target to other relatable targets, this assay endpoint is annotated to the nuclear receptor intended target family, where the subfamily is steroidal.\nBinding assays used specific radioligands (tritiated, iodinated) with non-radioactive competitive displacement ligands in agonist or antagonist protocols (as indicated) and various reference compounds and inhibitors to titrate specific binding to receptors and transporters. Most enzyme assays (CYPs, kinases, phosphatases, proteases, HDACs) used recombinant protein and specific substrates (fluorescence mostly, some colorimetric and radioactive) and inhibitors, followed by a biochemical separation of substrate and product. All assays for the biochemical HTS were initially run in duplicate at a single concentration (10 uM for CYP450 assays and 25 uM for all others). […] Each assay was run with positive and negative controls, and concurrent controls on every plate. The follow-up (secondary) screen tested active chemical-pairs in concentration series, as well as a few additional assays not tested in the primary screen, some selected negative inactives, and several cases re-run in the concentration series for confirmatory purposes."}, "[7]": {"biological_target": "Retinoic acid receptor alpha (Homo sapiens) (UniProt P10276)", "experiment": "NVS_NR_hRARa_Agonist: NovaScreen (NVS) Nuclear Receptor Binding Assay for human Retinoic Acid Alpha Receptor Agonism (RAR) (AID 2283361)", "summary_of_the_method": "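Cell-free TR-FRET binding readout with extracted receptor protein, read 2 hours after dosing; gain-of-signal fitted relative to DMSO. Screened in duplicate at 25 uM, actives then run in concentration-response.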"}}, "note": "Inconclusive results are not listed. Active and inactive are the calls of the source. How the source made its calls: active means hit-call score of the fitted dose curve at least 0.9, where 1 is the maximum; inconclusive means response in the unintended direction; inactive means score below 0.9.", "data": [{"compound": "CC(C)(C)C(O)(CCc1ccc(Cl)cc1)Cn1cncn1", "note": "(stereo unspecified)", "values": [{"measurement": "outcome", "setting": "[1]", "result": "inactive"}]}, {"compound": "CC(C)(C)OOC(=O)c1ccccc1", "values": [{"measurement": "outcome", "setting": "[2]", "result": "inactive"}, {"measurement": "outcome", "setting": "[3]", "result": "inactive"}, {"measurement": "outcome", "setting": "[4]", "result": "inactive"}]}, {"compound": "O=Cc1ccco1", "values": [{"measurement": "outcome", "setting": "PGR (gene 5241)", "result": "inactive"}]}, {"compound": "CN(C)c1ccc(C(=O)c2ccc(N(C)C)cc2)cc1", "values": [{"measurement": "outcome", "setting": "[2]", "result": "inactive"}, {"measurement": "outcome", "setting": "[4]", "result": "inactive"}]}, {"compound": "CCNS(=O)(=O)C(F)(F)C(F)(F)C(F)(F)C(F)(F)C(F)(F)C(F)(F)C(F)(F)C(F)(F)F", "values": [{"measurement": "outcome", "setting": "[5]", "result": "inactive"}, {"measurement": "outcome", "setting": "[3]", "result": "inactive"}, {"measurement": "outcome", "setting": "[4]", "result": "inactive"}]}, {"compound": "CCOC(=O)[C@]1(c2ccccc2)Oc2ccccc2[C@@H]1N", "values": [{"measurement": "outcome", "setting": "[3]", "result": "inactive"}, {"measurement": "AC50", "setting": "[6]", "result": "25 µM (active)"}, {"measurement": "AC50", "setting": "[1]", "result": "0.0612 µM (active)"}]}, {"compound": "O=C(O)C1C2CCC(O2)C1C(=O)O", "note": "(stereo unspecified)", "values": [{"measurement": "outcome", "setting": "[3]", "result": "inactive"}]}, {"compound": "c1ccc(C2CO2)cc1", "note": "(stereo unspecified)", "values": [{"measurement": "outcome", "setting": "PGR (gene 5241)", "result": "inactive"}]}, {"compound": "Cc1ccc(N=C=O)cc1N=C=O", "values": [{"measurement": "outcome", "setting": "PGR (gene 5241)", "result": "inactive"}]}, {"compound": "c1ccc2c(c1)-c1cccc3cccc-2c13", "values": [{"measurement": "AC50", "setting": "[2]", "result": "37 µM (active)"}, {"measurement": "outcome", "setting": "PGR (gene 5241)", "result": "inactive"}, {"measurement": "outcome", "setting": "[7]", "result": "inactive"}]}, {"compound": "CCCCOC(=O)c1ccccc1C(=O)OCc1ccccc1", "values": [{"measurement": "AC50", "setting": "[2]", "result": "12.6 µM (active)"}, {"measurement": "outcome", "setting": "[3]", "result": "inactive"}, {"measurement": "outcome", "setting": "[1]", "result": "inactive"}]}, {"compound": "Cn1cc(-c2ccccc2)c(=O)c(-c2cccc(C(F)(F)F)c2)c1", "values": [{"measurement": "outcome", "setting": "[6]", "result": "inactive"}]}, {"compound": "OCCOCCO", "values": [{"measurement": "outcome", "setting": "[2]", "result": "inactive"}, {"measurement": "outcome", "setting": "[4]", "result": "inactive"}]}, {"compound": "[As]#[In]", "values": [{"measurement": "outcome", "setting": "PGR (gene 5241)", "result": "inactive"}]}, {"compound": "CCN(CC)CCO", "values": [{"measurement": "outcome", "setting": "[2]", "result": "inactive"}, {"measurement": "outcome", "setting": "PGR (gene 5241)", "result": "inactive"}]}, {"compound": "CS(=O)(=O)NC(=O)c1cc(Oc2ccc(C(F)(F)F)cc2Cl)ccc1[N+](=O)[O-]", "values": [{"measurement": "outcome", "setting": "[3]", "result": "inactive"}]}, {"compound": "O=C(N[C@H](c1ccccc1)[C@@H]1CN2CCC1CC2)c1c(Cl)ccc(C(F)(F)F)c1Cl", "values": [{"measurement": "outcome", "setting": "[2]", "result": "inactive"}, {"measurement": "AC50", "setting": "[1]", "result": "22.3 µM (active)"}]}, {"compound": "CCC[CH2][Sn]([Cl])([CH2]CCC)[CH2]CCC", "values": [{"measurement": "AC50", "setting": "[3]", "result": "0.0235 µM (active)"}, {"measurement": "AC50", "setting": "PGR (gene 5241)", "result": "2.92 µM (active)"}, {"measurement": "AC50", "setting": "[6]", "result": "0.726 µM (active)"}]}, {"compound": "[Cl-].[Cl-].[Hg+2]", "values": [{"measurement": "outcome", "setting": "[2]", "result": "inactive"}, {"measurement": "AC50", "setting": "[6]", "result": "8.46 µM (active)"}]}, {"compound": "CCCCCCCCn1sccc1=O", "values": [{"measurement": "outcome", "setting": "[2]", "result": "inactive"}, {"measurement": "AC50", "setting": "[6]", "result": "7.16 µM (active)"}]}, {"compound": "O=[N+]([O-])c1ccc(Oc2ccc(Cl)cc2Cl)cc1", "values": [{"measurement": "outcome", "setting": "[2]", "result": "inactive"}, {"measurement": "outcome", "setting": "[6]", "result": "inactive"}]}, {"compound": "CN(C)[C@@H]1C(=O)C(C(N)=O)=C(O)[C@@]2(O)C(=O)C3=C(O)c4c(O)cccc4[C@@](C)(O)[C@H]3C[C@@H]12", "values": [{"measurement": "AC50", "setting": "[6]", "result": "15.9 µM (active)"}]}, {"compound": "Nc1ccc([N+](=O)[O-])cc1", "values": [{"measurement": "outcome", "setting": "[2]", "result": "inactive"}, {"measurement": "outcome", "setting": "PGR (gene 5241)", "result": "inactive"}]}, {"compound": "N#CC(Br)(Br)C(N)=O", "values": [{"measurement": "outcome", "setting": "[1]", "result": "inactive"}]}, {"compound": "CCCCCCCCOC(=O)c1ccc(C(=O)OCCCCCCCC)c(C(=O)OCCCCCCCC)c1", "values": [{"measurement": "outcome", "setting": "[2]", "result": "inactive"}, {"measurement": "outcome", "setting": "PGR (gene 5241)", "result": "inactive"}]}, {"compound": "CCCCC(CC)COC(=O)c1ccc(C(=O)OCC(CC)CCCC)c(C(=O)OCC(CC)CCCC)c1", "note": "(stereo unspecified)", "values": [{"measurement": "outcome", "setting": "[4]", "result": "inactive"}]}, {"compound": "CCN(CC)N=O", "values": [{"measurement": "outcome", "setting": "[5]", "result": "inactive"}, {"measurement": "outcome", "setting": "[3]", "result": "inactive"}]}, {"compound": "Oc1ccccc1Cl", "values": [{"measurement": "outcome", "setting": "[3]", "result": "inactive"}]}, {"compound": "C=CCc1ccc2c(c1)OCO2", "values": [{"measurement": "outcome", "setting": "[2]", "result": "inactive"}, {"measurement": "outcome", "setting": "[3]", "result": "inactive"}, {"measurement": "AC50", "setting": "[1]", "result": "11.6 µM (active)"}]}, {"compound": "C1=Cc2cccc3cccc1c23", "values": [{"measurement": "outcome", "setting": "PGR (gene 5241)", "result": "inactive"}]}, {"compound": "CCCCCOC(=O)c1ccccc1C(=O)OCCCCC", "values": [{"measurement": "AC50", "setting": "[2]", "result": "29.9 µM (active)"}, {"measurement": "outcome", "setting": "[6]", "result": "inactive"}]}]}
